Laboratory results taken from the supplement of paper PMC10037445.
“And” between values parts separate entries of the source, which are not always exact repeats. Identical values can stand only once. In all, about 2,900 compounds were measured (“NF-kB SEAP reporter activity, fold change vs agonist alone”: median about 0.99, highest 2% from about 2.6 on). The list comes from a sample in which the highest values are over-represented; it also holds similar structures and randomly drawn compounds.

What was measured:
[1] = tested on: RAW-Dual; assay: NF-kB SEAP reporter activity, fold change vs agonist alone; higher = enhanced NF-kB activity
Outline: (§1)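 Supernatant from RAW-Dual macrophages was read after 20 hours for IRF by QuantiLuc luminescence and for NF-κB by QuantiBlue absorbance at 620 nm. The cells (50,000 cells/well in DMEM, 384-well plates, 37 °C, 5% CO2) had received 50 nL of library stock by pin tool and, 1 h later, a PRR agonist. Reporter activity is expressed relative to agonist-alone wells as fold change, and wells were flagged cytotoxic if IncuCyte confluency was under 70% of agonist controls in both mask sets.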

[2] = tested on: RAW-Dual; assay: NF-kB SEAP reporter activity, fold change vs agonist alone; cytotoxicity flag (confluency mask): not cytotoxic; higher = enhanced NF-kB activity
Outline: as §1

[3] = tested on: RAW-Dual; assay: NF-kB SEAP reporter activity, fold change vs agonist alone; cytotoxicity flag (confluency mask): cytotoxic (confluency <70% of control); higher = enhanced NF-kB activity
Outline: as §1

[4] = library stock concentration (final ~1000-fold dilution): 10 mM, cytotoxicity flag (confluency mask): not cytotoxic, agonist: Imiquimod (TLR7) […]
[5] = library stock concentration (final ~1000-fold dilution): 10 mM, cytotoxicity flag (confluency mask): not cytotoxic, agonist: MPLA (TLR4) […]
[6] = agonist: ODN 1826 (TLR9) 0.5 ug/mL
[7] = agonist: Pam2CSK4 (TLR2/6) 0.1 ug/mL
[8] = agonist: Pam3CSK4 (TLR2/1) 0.1 ug/mL
[9] = library stock concentration (final ~1000-fold dilution): 10 mM, cytotoxicity flag (confluency mask): cytotoxic (confluency <70% of control), agonist: Imiquimod (TLR7) […]
[10] = library stock concentration (final ~1000-fold dilution): 10 mM, cytotoxicity flag (confluency mask): cytotoxic (confluency <70% of control), agonist: MPLA (TLR4) […]

Br.COc1cc(Br)c(Nc2nc(-c3c(C)nc4ncccn34)cs2)c(Br)c1
NF-kB SEAP reporter activity [1, 4]: 1.42
NF-kB SEAP reporter activity [1, 5]: 2.42

Br.COc1cc(Br)c(Nc2nc(-c3c(C)nc4ncccn34)cs2)c(Br)c1 (library stock concentration (final ~1000-fold dilution): 10 mM)
NF-kB SEAP reporter activity ([2]; agonist: LPS (TLR4) 0.1 ug/mL): 1.91
NF-kB SEAP reporter activity [2, 6]: 1.96
NF-kB SEAP reporter activity [2, 7]: 0.305
NF-kB SEAP reporter activity [2, 8]: 0.861

Cl.O=C1CN2Cc3c(ccc(Cl)c3Cl)NC2=N1 (library stock concentration (final ~1000-fold dilution): 10 mM)
NF-kB SEAP reporter activity ([2]; agonist: LPS (TLR4) 0.1 ug/mL): 0.887
NF-kB SEAP reporter activity [2, 6]: 1.24
NF-kB SEAP reporter activity [2, 7]: 0.872
NF-kB SEAP reporter activity [2, 8]: 1.01

Cl.O=C1CN2Cc3c(ccc(Cl)c3Cl)NC2=N1
NF-kB SEAP reporter activity [1, 4]: 1.34
NF-kB SEAP reporter activity [1, 5]: 1.26

CC(C)CC(NP(=O)(O)OC1OC(C)C(O)C(O)C1O)C(=O)NC(Cc1c[nH]c2ccccc12)C(=O)O (configuration not stated)
NF-kB SEAP reporter activity [1, 4]: 0.973
NF-kB SEAP reporter activity [1, 5]: 1.03

CC(C)CC(NP(=O)(O)OC1OC(C)C(O)C(O)C1O)C(=O)NC(Cc1c[nH]c2ccccc12)C(=O)O (configuration not stated) (library stock concentration (final ~1000-fold dilution): 10 mM)
NF-kB SEAP reporter activity ([2]; agonist: LPS (TLR4) 0.1 ug/mL): 1.04
NF-kB SEAP reporter activity [2, 6]: 0.986
NF-kB SEAP reporter activity [2, 7]: 1.05
NF-kB SEAP reporter activity [2, 8]: 1.41

CCc1ccc(NC(=O)Nc2c[nH]c3ccccc23)cc1
NF-kB SEAP reporter activity ([1]; library stock concentration (final ~1000-fold dilution): 1 mM, cytotoxicity flag (confluency mask): not cytotoxic, agonist: Imiquimod (TLR7) […]): 0.782
NF-kB SEAP reporter activity ([1]; library stock concentration (final ~1000-fold dilution): 1 mM, cytotoxicity flag (confluency mask): not cytotoxic, agonist: MPLA (TLR4) […]): 0.736

CCc1ccc(NC(=O)Nc2c[nH]c3ccccc23)cc1 (library stock concentration (final ~1000-fold dilution): 1 mM)
NF-kB SEAP reporter activity ([2]; agonist: LPS (TLR4) 0.1 ug/mL): 0.445
NF-kB SEAP reporter activity [2, 6]: 0.702
NF-kB SEAP reporter activity [2, 7]: 0.417
NF-kB SEAP reporter activity [2, 8]: 0.365

CN(C(=O)n1cnc(-c2ccc[n+]([O-])c2)c1)C1CCCCC1
NF-kB SEAP reporter activity [1, 4]: 0.995
NF-kB SEAP reporter activity [1, 5]: 1.03

CN(C(=O)n1cnc(-c2ccc[n+]([O-])c2)c1)C1CCCCC1 (library stock concentration (final ~1000-fold dilution): 10 mM)
NF-kB SEAP reporter activity ([2]; agonist: LPS (TLR4) 0.1 ug/mL): 1.04
NF-kB SEAP reporter activity [2, 6]: 0.925
NF-kB SEAP reporter activity [2, 7]: 0.966
NF-kB SEAP reporter activity [2, 8]: 1.01

CC(=O)Oc1cc2c(cc1Cl)C(c1ccccc1C(=O)O)c1cc(Cl)c(OC(C)=O)cc1O2 (library stock concentration (final ~1000-fold dilution): 10 mM)
NF-kB SEAP reporter activity ([2]; agonist: LPS (TLR4) 0.1 ug/mL): 1.48
NF-kB SEAP reporter activity [2, 6]: 1.24
NF-kB SEAP reporter activity [2, 7]: 1.12
NF-kB SEAP reporter activity [2, 8]: 1.05

CC(=O)Oc1cc2c(cc1Cl)C(c1ccccc1C(=O)O)c1cc(Cl)c(OC(C)=O)cc1O2
NF-kB SEAP reporter activity [1, 4]: 1.04
NF-kB SEAP reporter activity [1, 5]: 1.41

COc1cc(C2CC(c3ccccc3)=NN2C(N)=S)cc(OC)c1OC (configuration not stated) (library stock concentration (final ~1000-fold dilution): 10 mM)
NF-kB SEAP reporter activity ([2]; agonist: LPS (TLR4) 0.1 ug/mL): 1.16
NF-kB SEAP reporter activity [2, 6]: 1.25
NF-kB SEAP reporter activity [2, 7]: 0.997
NF-kB SEAP reporter activity [2, 8]: 1.13

COc1cc(C2CC(c3ccccc3)=NN2C(N)=S)cc(OC)c1OC (configuration not stated)
NF-kB SEAP reporter activity [1, 4]: 1.58
NF-kB SEAP reporter activity [1, 5]: 1.29

O=C(c1ccc(C(=O)N2CCC(N3CCCC3)CC2)c(Nc2ccccc2)c1)N1CCC(N2CCCC2)CC1
NF-kB SEAP reporter activity [1, 4]: 0.917
NF-kB SEAP reporter activity [1, 5]: 1.12

CCOc1cc(C(=O)N2CCC(N3CCN(C)CC3)CC2)ccc1Nc1ncc2c(n1)N(C1CCCC1)c1ccccc1C(=O)N2C
NF-kB SEAP reporter activity [1, 9]: 1.44
NF-kB SEAP reporter activity [1, 10]: 2.71

COc1cc(C(=O)N2CCC(N3CCN(C)CC3)CC2)ccc1Nc1ncc2c(n1)N(C)c1ccccc1C(=O)N2C
NF-kB SEAP reporter activity [1, 4]: 1.48
NF-kB SEAP reporter activity [1, 5]: 2.66

COc1cc(N2CCN(C)CC2)ccc1Nc1ncc2c(n1)N(C)c1ccccc1C(=O)N2
NF-kB SEAP reporter activity [1, 4]: 0.928
NF-kB SEAP reporter activity [1, 5]: 1.03

O=C(c1ccc(Nc2nccc(-c3cc4ccccc4s3)n2)cc1)N1CCC(N2CCCC2)CC1 (library stock concentration (final ~1000-fold dilution): 10 mM)
NF-kB SEAP reporter activity ([3]; agonist: LPS (TLR4) 0.1 ug/mL): 0.302 and 0.283
NF-kB SEAP reporter activity [3, 6]: 0.179 and 0.19
NF-kB SEAP reporter activity [3, 7]: 0.0736 and 0.0841
NF-kB SEAP reporter activity [3, 8]: 0.128 and 0.186

COc1cc(N2CCN(C)CC2)ccc1Nc1ncc2c(n1)N(C)c1ccccc1C(=O)N2 (library stock concentration (final ~1000-fold dilution): 10 mM)
NF-kB SEAP reporter activity ([2]; agonist: LPS (TLR4) 0.1 ug/mL): 0.966
NF-kB SEAP reporter activity [2, 6]: 0.514
NF-kB SEAP reporter activity [2, 7]: 1.08
NF-kB SEAP reporter activity [2, 8]: 1.61

CCOc1cc(C(=O)N2CCC(N3CCN(C)CC3)CC2)ccc1Nc1ncc2c(n1)N(C1CCCC1)c1ccccc1C(=O)N2C (library stock concentration (final ~1000-fold dilution): 10 mM)
NF-kB SEAP reporter activity ([3]; agonist: LPS (TLR4) 0.1 ug/mL): 5.49
NF-kB SEAP reporter activity [3, 6]: 1.31
NF-kB SEAP reporter activity [3, 7]: 1.36
NF-kB SEAP reporter activity [3, 8]: 3.42

O=C(c1ccc(C(=O)N2CCC(N3CCCC3)CC2)c(Nc2ccccc2)c1)N1CCC(N2CCCC2)CC1 (library stock concentration (final ~1000-fold dilution): 10 mM)
NF-kB SEAP reporter activity ([2]; agonist: LPS (TLR4) 0.1 ug/mL): 0.933
NF-kB SEAP reporter activity [2, 6]: 0.944
NF-kB SEAP reporter activity [2, 7]: 1.04
NF-kB SEAP reporter activity [2, 8]: 1.33

COc1cc(N2CCC(N)CC2)ccc1Nc1ncc(Cl)c(-c2c[nH]c3ccccc23)n1
NF-kB SEAP reporter activity [1, 9]: 0.251
NF-kB SEAP reporter activity [1, 10]: 0.226

CCOc1cc(N2CCC(O)CC2)ccc1Nc1ncc2c(n1)N(C)c1ccccc1C(=O)N2C
NF-kB SEAP reporter activity [1, 4]: 1.23
NF-kB SEAP reporter activity [1, 5]: 1.91

CCOc1cc(N2CCC(O)CC2)ccc1Nc1ncc2c(n1)N(C)c1ccccc1C(=O)N2C (library stock concentration (final ~1000-fold dilution): 10 mM)
NF-kB SEAP reporter activity ([2]; agonist: LPS (TLR4) 0.1 ug/mL): 3.72
NF-kB SEAP reporter activity [2, 6]: 1.57
NF-kB SEAP reporter activity [2, 7]: 1
NF-kB SEAP reporter activity [2, 8]: 1.48

COc1cc(N2CCC(N)CC2)ccc1Nc1ncc(Cl)c(-c2c[nH]c3ccccc23)n1 (library stock concentration (final ~1000-fold dilution): 10 mM)
NF-kB SEAP reporter activity ([3]; agonist: LPS (TLR4) 0.1 ug/mL): 0.166
NF-kB SEAP reporter activity [3, 6]: 0.19
NF-kB SEAP reporter activity [3, 7]: 0.0626
NF-kB SEAP reporter activity [3, 8]: 0.118

COc1cc(C(=O)N2CCC(N3CCN(C)CC3)CC2)ccc1Nc1ncc2c(n1)N(C)c1ccccc1C(=O)N2C (library stock concentration (final ~1000-fold dilution): 10 mM)
NF-kB SEAP reporter activity ([2]; agonist: LPS (TLR4) 0.1 ug/mL): 3.59
NF-kB SEAP reporter activity [2, 6]: 0.264
NF-kB SEAP reporter activity [2, 7]: 1.02
NF-kB SEAP reporter activity [2, 8]: 2.01
